# Values joined by “and” are separate entries in the source; they are usually repeats but may differ in a detail not shown here. Equal entries are not always repeated. Inconclusive results are not listed. Entries that show only a call come without a potency. Active and inactive are the calls of the source. The call rests on the fitted dose curve; in most records, active means well fitted curve in the direction sought with a large enough effect; inconclusive means small, poorly fitted or top-dose-only effect, or another doubt; inactive means no such curve, though single readings can be large; an effect the other way counts as inactive or inconclusive.
# Tests used:
# Furin (Homo sapiens) = Furin (Homo sapiens) (UniProt P09958); experiment: Furin counterscreen qHTS for Zika virus inhibitors (AID 1347149); further: nearly all actives have a fitted effect of over 70% in size; further: potency means the concentration at half of the fitted maximal effect
# Method in brief: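 Counterscreen measures cleavage of 2 microM BOC-RVRR-AMC, below its ~15 microM Km, by 5 nM full-length human furin at pH 7.0 after a 15-min compound preincubation. Inhibition derives from the 15-min fluorescence increase at 37C.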
# [1] = test system: Zika virus NS2B-NS3 protease (linked construct); experiment: Confirmatory screen NINDS AMC qHTS for Zika virus inhibitors (AID 1347152); further: nearly all actives have a fitted effect of over 70% in size; further: potency means the concentration at half of the fitted maximal effect
# Method in brief: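 Purified NS2B-NS3 protease with NS2B hydrophilic domain linked to NS3 protease domain by flexible linker, 1 nM final in 10 mM Tris-HCl pH 8.0, 0.01% Tween 20. Compounds preincubated 15 min, room temperature; Bz-Nle-KRR-AMC 10 microM (Km 18.3 µM); 15-min fluorescence change, 4-parameter Hill fit.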
# [2] = test system: Zika virus NS2B-NS3 protease (unlinked complex); experiment: Confirmatory screen GU AMC qHTS for Zika virus inhibitors (AID 1347153); further: nearly all actives have a fitted effect of over 70% in size
# Method in brief: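 Unlinked NS2B-NS3 complex (25 nM) in 10 mM Tris-HCl pH 8.0, 0.01% Tween 20 preincubated 15 min with compound, then 10 microM Bz-Nle-KRR-AMC (Km 18.3 µM). Fluorescence change over 15 min, normalized, Hill-fitted.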
# [3] = test system: Zika virus NS2B-NS3 protease (unlinked); experiment: Optimization of GU AMC qHTS for Zika virus inhibitors: Unlinked NS2B-NS3 protease assay (AID 1347151); further: nearly all actives have a fitted effect of over 80% in size; further: potency means the concentration at half of the fitted maximal effect
# Method in brief: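 Noncovalent complex of NS2B hydrophilic domain and NS3 protease domain, 25 nM final, in 10 mM Tris-HCl pH 8.0, 0.01% Tween 20. AMC fluorescence change over 15 min at room temperature was fitted to a 4-parameter Hill equation.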
# [4] = molecular target: N-terminal Xaa-Pro-Lys N-methyltransferase 1 (Homo sapiens) (UniProt Q9BV86); experiment: qHTS Assay for Inhibitors of N-terminal methyltransferase 1 (NTMT1): LOPAC validation of the NTMT1 SAHH-coupled ThioGlo3 Assay (AID 1347143);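 further: SAH from peptide methylation measured as thiol fluorescence via SAHH coupling and ThioGlo3; nearly all actives have a fitted effect of over 70% in size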; further: potency means the concentration at half of the fitted maximal effect
# Method in brief: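 NTMT1 125nM + cpds (various conc.), 1 min RT; add SAM 100uM/SAHH 10uM/ThioGlo3 15uM (addition mix). SAHH-coupled thiol detection, Ex340/Em450, t0 and 30 min RT; signal normalized to background. LOPAC 1280-cpd pilot.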
# Sequence of Furin (Homo sapiens) (P09958 whole entry, looked up): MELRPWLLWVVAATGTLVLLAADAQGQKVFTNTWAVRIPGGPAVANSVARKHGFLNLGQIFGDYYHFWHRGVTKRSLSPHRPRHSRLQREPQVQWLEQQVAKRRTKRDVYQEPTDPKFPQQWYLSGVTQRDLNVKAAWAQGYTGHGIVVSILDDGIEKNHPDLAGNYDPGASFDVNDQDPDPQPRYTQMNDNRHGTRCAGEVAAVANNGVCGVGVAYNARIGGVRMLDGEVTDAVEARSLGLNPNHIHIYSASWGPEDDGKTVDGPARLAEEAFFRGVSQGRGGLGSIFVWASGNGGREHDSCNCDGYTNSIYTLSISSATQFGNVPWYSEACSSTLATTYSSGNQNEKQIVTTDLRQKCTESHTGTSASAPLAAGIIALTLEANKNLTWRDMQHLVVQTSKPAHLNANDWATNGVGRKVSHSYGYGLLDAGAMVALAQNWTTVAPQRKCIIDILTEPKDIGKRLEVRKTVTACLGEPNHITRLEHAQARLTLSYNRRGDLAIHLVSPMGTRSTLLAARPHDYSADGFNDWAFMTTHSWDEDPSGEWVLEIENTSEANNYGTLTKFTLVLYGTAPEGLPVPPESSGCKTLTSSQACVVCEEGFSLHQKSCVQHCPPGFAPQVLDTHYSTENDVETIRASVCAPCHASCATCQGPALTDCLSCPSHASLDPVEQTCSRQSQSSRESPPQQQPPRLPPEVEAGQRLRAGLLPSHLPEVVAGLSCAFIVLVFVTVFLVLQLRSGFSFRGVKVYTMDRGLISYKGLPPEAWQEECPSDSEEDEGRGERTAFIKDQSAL
# Sequence of N-terminal Xaa-Pro-Lys N-methyltransferase 1 (Homo sapiens) (Q9BV86 whole entry, looked up): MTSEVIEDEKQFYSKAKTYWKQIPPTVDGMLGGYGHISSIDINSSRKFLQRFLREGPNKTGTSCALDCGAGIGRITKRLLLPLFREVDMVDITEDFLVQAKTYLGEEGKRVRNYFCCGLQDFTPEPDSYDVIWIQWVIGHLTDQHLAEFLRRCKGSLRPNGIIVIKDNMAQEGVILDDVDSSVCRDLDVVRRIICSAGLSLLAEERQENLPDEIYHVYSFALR
structure (smiles),measurement,setting,value
NC1[C@H]2CN(c3nc4c(cc3F)c(=O)c(C(=O)O)cn4-c3ccc(F)cc3F)C[C@@H]12 (stereo partly drawn),Potency,Furin (Homo sapiens),24.1 µM (active)
same,Potency,[1],inactive
same,outcome,[2],inactive
N[C@H](C(=O)O)c1ccc(O)cc1,Potency,Furin (Homo sapiens),inactive
same,Potency,[3],inactive
CN1CCN(C2Cc3ccccc3Sc3ccc(Cl)cc32)CC1 (stereo not drawn),Potency,[3],inactive
CNCC(O)c1ccc(O)c(O)c1 (stereo not drawn),Potency,[4],inactive
same,Potency,[3],inactive
C[C@H](NC(CCc1ccccc1)C(=O)O)C(=O)N1CCC[C@H]1C(=O)O (stereo partly drawn),Potency,[4],inactive
same,Potency,[3],inactive
CC(C)(C(=O)O)c1ccc(C(O)CCCN2CCC(C(O)(c3ccccc3)c3ccccc3)CC2)cc1 (stereo not drawn),Potency,[4],inactive
same,Potency,[3],inactive
CC(=O)c1ccc2c(c1)N(CCCN(C)C)c1ccccc1S2,Potency,[3],inactive
CC(C)c1c(C(=O)Nc2ccccc2)c(-c2ccccc2)c(-c2ccc(F)cc2)n1CC[C@@H](O)C[C@@H](O)CC(=O)O,Potency,[4],inactive
same,Potency,[3],inactive
Nc1ncnc2c1ncn2[C@@H]1O[C@H](CO)[C@@H](O)[C@H]1O,Potency,[3],inactive
Cc1cc(N)c2ccccc2[n+]1CCCCCCCCCC[n+]1c(C)cc(N)c2ccccc21,Potency,[4],39.8 µM (active)
same,Potency,[3],23.8 µM (active)
CNCCCC1c2ccccc2C=Cc2ccccc21,Potency,[4],56.2 µM (active)
same,Potency,[3],26.7 µM (active)
C[C@]12CC[C@@H]3c4ccc(O)cc4CC[C@H]3[C@@H]1CCC2=O,Potency,[4],inactive
same,Potency,[3],inactive
CNC(=O)Oc1ccc2c(c1)[C@]1(C)CCN(C)[C@@H]1N2C,Potency,[3],inactive
CC(C)C(=O)c1c(C(C)C)nn2ccccc12,Potency,[4],inactive
same,Potency,[3],inactive
CC1=C(/C=C/C(C)=C/C=C/C(C)=C/C(=O)O)C(C)(C)CCC1,Potency,[3],inactive
CC1=C(CC(=O)O)c2cc(F)ccc2/C1=C\c1ccc(S(C)(=O)=O)cc1,Potency,[4],inactive
same,Potency,[3],inactive
CC1=C(CC(=O)O)c2cc(F)ccc2/C1=C\c1ccc(S(C)=O)cc1 (stereo not drawn),Potency,[3],inactive
CN1CCC[C@@H]1Cc1c[nH]c2ccc(CCS(=O)(=O)c3ccccc3)cc12,Potency,[3],inactive
CC(C)(C)c1onc(OCP(=O)(O)O)c1CC(N)C(=O)O (stereo not drawn),Potency,[4],inactive
same,Potency,[3],inactive
CN(C)CCCN1c2ccccc2Sc2ccc(Cl)cc21,Potency,[3],inactive
CC(C)NC[C@H](O)c1ccc(O)c(O)c1,Potency,[3],inactive
CN(C)CCOC(C)(c1ccccc1)c1ccccn1 (stereo not drawn),Potency,[4],inactive
same,Potency,[3],inactive
C#CCN(C)Cc1ccccc1,Potency,[3],inactive
CCN(CC)CCNC(=O)c1c(C)[nH]c(/C=C2\C(=O)Nc3ccc(F)cc32)c1C,Potency,[3],inactive
CC(CN1c2ccccc2Sc2ccccc21)N(C)C (stereo not drawn),Potency,[4],50.1 µM (active)
same,Potency,[3],inactive
NC(N)=NCCC[C@H](N)C(=O)O,Potency,[4],inactive
same,Potency,[3],inactive
Nc1cc(=O)[nH]c(N)n1,Potency,[4],inactive
same,Potency,[3],inactive
Cc1cc(C(C#N)c2ccc(Cl)cc2)c(Cl)cc1NC(=O)c1cc(I)cc(I)c1O (stereo not drawn),Potency,Furin (Homo sapiens),7.64 µM (active) and 13.9 µM (active)
same,Potency,[1],11.1 µM (active)
CN(C)CCCN1c2ccccc2CCc2ccccc21,Potency,[3],inactive
CC(C)(O)c1ccccc1CC[C@@H](SCC1(CC(=O)O)CC1)c1cccc(/C=C/c2ccc3ccc(Cl)cc3n2)c1,Potency,[1],27.1 µM (active)
CSc1ccc2c(c1)C(N1CCN(C)CC1)Cc1ccccc1S2 (stereo not drawn),Potency,[3],inactive
C[C@]12C[C@H](O)[C@H]3[C@@H](CCC4=CC(=O)CC[C@@]43C)[C@@H]1CC[C@@H]2C(=O)CO,Potency,[3],inactive
OCCN1CCN(CCCN2c3ccccc3Sc3ccc(Cl)cc32)CC1,Potency,[3],inactive
CC[C@H]1CN2CCc3cc(OC)c(OC)cc3[C@@H]2C[C@@H]1C[C@H]1NCCc2cc(OC)c(OC)cc21,Potency,[4],inactive
same,Potency,[3],inactive
